A short description of test [1]: small molecules captured by biotinylated probe aFSTL3 – biochemical, small-molecule microarray, fluorescence 635/667, stem cell growth factor project, primary screen (AID 1064).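 Also: measures binding of the biotinylated anti-FSTL3 antibody to printed compounds.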 To be noted: higher = more signal.
The nature of test [2]: binders from COS7 lysate, DM2A8 probe, primary screen, torsin A project, cell lysate, small-molecule microarray, fluorescence 635/667 (AID 1065). Particulars: higher = more signal, COS7 lysate expressing mutant human TOR1A.
Test [3] in a line: small molecules captured by biotinylated probe aFGF2 – biochemical, small-molecule microarray, fluorescence 635/667, stem cell growth factor project, primary screen (AID 1067).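 Also: measures binding of biotinylated aFGF2 protein to printed compounds on slides; z-score merges feature fluorescence and signal-to-noise across triplicate slides.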 Particulars: higher = more signal.
Test [4] in a line: small molecules captured by biotinylated probe aFGF10 – biochemical, small-molecule microarray, fluorescence 635/667, stem cell growth factor project, primary screen (AID 1071).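 Also: score merges 667 nm spot intensity and signal to noise from triplicate slides.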 To be noted: higher = more signal.
Test [5] has as its target Neurogenic locus notch homolog protein 2 (Homo sapiens) (UniProt Q04721). The experiment in a line: small molecules binding Notch2 protein – biochemical, small-molecule microarray, 635 nm fluorescence, stem cell growth factors, primary screen (AID 1073). To be noted: higher = more signal.
Test [6] deals with Pro-neuregulin-1, membrane-bound isoform (Homo sapiens) (UniProt Q02297). The experiment in a line: small molecules binding neuregulin-1 protein – biochemical, small-molecule microarray, fluorescence 635/667, psychiatric disease protein project, primary screen (AID 1075).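 Also: score combines 667 nm spot fluorescence with signal to noise.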 To be noted: NRG1 binding, 635 nm fluorescence, higher = more signal.
Sequence of Pro-neuregulin-1, membrane-bound isoform (Homo sapiens) (Q02297 whole entry, looked up, the tested form may be a part, canonical isoform): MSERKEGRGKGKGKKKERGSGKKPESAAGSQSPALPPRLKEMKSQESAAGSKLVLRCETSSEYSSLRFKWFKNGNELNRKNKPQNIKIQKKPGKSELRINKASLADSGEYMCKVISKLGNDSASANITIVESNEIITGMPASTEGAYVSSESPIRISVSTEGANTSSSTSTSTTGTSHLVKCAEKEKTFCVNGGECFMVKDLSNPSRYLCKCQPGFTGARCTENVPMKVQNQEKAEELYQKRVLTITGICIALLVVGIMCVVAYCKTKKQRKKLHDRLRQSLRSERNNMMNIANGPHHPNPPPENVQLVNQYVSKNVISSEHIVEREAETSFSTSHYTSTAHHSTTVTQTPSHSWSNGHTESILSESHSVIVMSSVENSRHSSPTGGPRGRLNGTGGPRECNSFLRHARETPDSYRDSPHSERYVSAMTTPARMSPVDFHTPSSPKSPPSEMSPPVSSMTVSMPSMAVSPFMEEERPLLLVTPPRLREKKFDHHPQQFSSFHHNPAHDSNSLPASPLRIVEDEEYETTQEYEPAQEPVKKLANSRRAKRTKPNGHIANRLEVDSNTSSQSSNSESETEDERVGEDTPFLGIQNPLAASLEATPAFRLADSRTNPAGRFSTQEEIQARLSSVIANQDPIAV
Test [7] has as its system Neuregulin-1 EGF-like domain. Briefly: small molecules binding NRG1 EGF domain – biochemical, small-molecule microarray, 635 nm fluorescence, primary screen (AID 1081).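 Also: binding of the protein to compounds printed on small-molecule microarray slides.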 To be noted: higher = more signal.
The nature of test [8]: FRG1 expression reporter modulators in myotubes – cell-based, C2C12 myotubes, firefly/Renilla luciferase, luminescence, FRG1 inhibition for FSHD, primary screen (AID 1084). Particulars: FRG1 promoter luciferase, higher = more signal, called active from +8 up or from −8 down.
A short description of test [9]: small molecules captured by biotinylated probe aFST – biochemical, small-molecule microarray, fluorescence 635/667, stem cell growth factor project, primary screen (AID 1086).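 Also: score merges 667 nm fluorescence with signal-to-noise of each printed compound spot.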 Particulars: higher = more signal.
Test [10] is described as follows: binders of probe aHhip on microarray, primary screen, stem cell growth factor project, biochemical, small-molecule microarray, fluorescence 635/667 (AID 1087).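 Also: score merges spot fluorescence at 667nm with spot signal to noise ratio.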 To be noted: higher = more signal.
The test system of test [11] is PRMT1 (protein arginine N-methyltransferase 1). Briefly: small molecules binding arginine methyltransferase PRMT1 – biochemical, small-molecule microarray, 635 nm fluorescence, primary screen (AID 1088).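 Also: binding of Prmt1 protein to compounds spotted on small-molecule microarray slides.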 To be noted: higher = more signal.
Test [12] can be described thus: growth effects on S. cerevisiae YJM789 – YJM789 clinical isolate, OD600, 24 h, basal, primary screen (AID 1089).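 Also: growth of clinical yeast isolate S. cerevisiae YJM 789 seeded 1000 cells per well; test concentration not given here.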 Particulars: higher = more signal, called active from +8 up or from −8 down.
The nature of test [13]: S. pombe growth modifiers, basal conditions – strain 972, OD600, 24 h, no modulator, primary screen (AID 1090).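 Also: basal condition with compound alone and no growth modifier present; test concentration not given here.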 To be noted: S. pombe 972 growth, higher = more signal, called active from +8 up or from −8 down.
Test [14] is described as follows: budding yeast growth modifiers under rapamycin – strain BY4716, OD600, 96 h, primary screen (AID 1091). Also: test concentration not given here. To be noted: S. cerevisiae BY4716 + rapamycin, higher = more signal, called active from +8 up or from −8 down.
Test [15] addresses Torsin-1A-interacting protein 2 (Homo sapiens) (UniProt Q8NFQ8). Briefly: small molecules binding lysate-expressed LULL1 – cell lysate, human LULL1 lysate, 635/667 nm fluorescence, primary screen (AID 1092).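 Also: probe is lysate of COS7 cells overexpressing human LULL1; score merges per-feature 667 nm fluorescence with signal-to-noise.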 To be noted: small-molecule microarray, hLULL1 lysate binding, 635 nm fluorescence; higher = more signal.
Test [16] in a line: optical density change of DRC41 E. coli – strain DRC41, OD650, 24 h, E. coli filamentation project, primary screen (AID 1093).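 Also: MC1000 strain lacking acrAB efflux and sulA so SOS filamentation is blocked; test concentration not given here.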 To be noted: E. coli DRC41 growth, higher = more signal, called active from +8 up or from −8 down.
Test [17] is described as follows: probe aLefty2 binding to arrayed compounds – biochemical, biotinylated probe, 635/667 nm fluorescence, primary screen (AID 1094).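 Also: score merges spot fluorescence near 667 nm with spot signal-to-noise ratio.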 To be noted: small-molecule microarray, higher = more signal.
Test [18] concerns Noggin (protein binding on small-molecule microarray). The experiment in a line: small molecules binding Noggin protein – biochemical, 635/667 nm fluorescence, primary screen (AID 1095).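 Also: score merges 667 nm feature fluorescence with signal to noise over triplicate slides.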 Particulars: 635 nm fluorescence, higher = more signal.
Test [19] has as its target Neurogenic locus notch homolog protein 3 (Homo sapiens) (UniProt Q9UM47). Briefly: small molecules binding NOTCH3 protein – biochemical, 635/667 nm fluorescence, primary screen (AID 1096). Particulars: small-molecule microarray, 635 nm fluorescence, higher = more signal.
Test [20] can be described thus: probe aEGFR binding to arrayed compounds – biochemical, biotinylated probe, 635/667 nm fluorescence, primary screen (AID 1097).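 Also: probe is a biotinylated anti-EGFR antibody binding compounds printed on slides; score combines fluorescence near 667 nm and signal to noise of each spot.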 Particulars: small-molecule microarray, higher = more signal.

The structures appear in SMILES notation. The source made the active and inactive calls.

Sequence of Torsin-1A-interacting protein 2 (Homo sapiens) (Q8NFQ8 whole entry, looked up): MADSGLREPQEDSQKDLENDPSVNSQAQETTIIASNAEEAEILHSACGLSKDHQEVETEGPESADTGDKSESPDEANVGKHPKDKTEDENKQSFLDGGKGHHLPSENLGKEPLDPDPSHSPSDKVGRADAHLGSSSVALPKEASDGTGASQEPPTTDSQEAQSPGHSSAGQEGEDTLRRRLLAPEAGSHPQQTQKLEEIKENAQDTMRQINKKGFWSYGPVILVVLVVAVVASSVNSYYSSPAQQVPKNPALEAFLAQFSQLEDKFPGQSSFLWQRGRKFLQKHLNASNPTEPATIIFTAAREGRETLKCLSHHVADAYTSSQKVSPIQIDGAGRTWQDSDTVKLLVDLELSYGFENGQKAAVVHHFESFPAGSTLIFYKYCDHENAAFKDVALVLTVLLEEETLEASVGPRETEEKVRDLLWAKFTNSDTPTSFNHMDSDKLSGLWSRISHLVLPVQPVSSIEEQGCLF
Sequence of Neurogenic locus notch homolog protein 2 (Homo sapiens) (Q04721 whole entry, looked up, canonical isoform): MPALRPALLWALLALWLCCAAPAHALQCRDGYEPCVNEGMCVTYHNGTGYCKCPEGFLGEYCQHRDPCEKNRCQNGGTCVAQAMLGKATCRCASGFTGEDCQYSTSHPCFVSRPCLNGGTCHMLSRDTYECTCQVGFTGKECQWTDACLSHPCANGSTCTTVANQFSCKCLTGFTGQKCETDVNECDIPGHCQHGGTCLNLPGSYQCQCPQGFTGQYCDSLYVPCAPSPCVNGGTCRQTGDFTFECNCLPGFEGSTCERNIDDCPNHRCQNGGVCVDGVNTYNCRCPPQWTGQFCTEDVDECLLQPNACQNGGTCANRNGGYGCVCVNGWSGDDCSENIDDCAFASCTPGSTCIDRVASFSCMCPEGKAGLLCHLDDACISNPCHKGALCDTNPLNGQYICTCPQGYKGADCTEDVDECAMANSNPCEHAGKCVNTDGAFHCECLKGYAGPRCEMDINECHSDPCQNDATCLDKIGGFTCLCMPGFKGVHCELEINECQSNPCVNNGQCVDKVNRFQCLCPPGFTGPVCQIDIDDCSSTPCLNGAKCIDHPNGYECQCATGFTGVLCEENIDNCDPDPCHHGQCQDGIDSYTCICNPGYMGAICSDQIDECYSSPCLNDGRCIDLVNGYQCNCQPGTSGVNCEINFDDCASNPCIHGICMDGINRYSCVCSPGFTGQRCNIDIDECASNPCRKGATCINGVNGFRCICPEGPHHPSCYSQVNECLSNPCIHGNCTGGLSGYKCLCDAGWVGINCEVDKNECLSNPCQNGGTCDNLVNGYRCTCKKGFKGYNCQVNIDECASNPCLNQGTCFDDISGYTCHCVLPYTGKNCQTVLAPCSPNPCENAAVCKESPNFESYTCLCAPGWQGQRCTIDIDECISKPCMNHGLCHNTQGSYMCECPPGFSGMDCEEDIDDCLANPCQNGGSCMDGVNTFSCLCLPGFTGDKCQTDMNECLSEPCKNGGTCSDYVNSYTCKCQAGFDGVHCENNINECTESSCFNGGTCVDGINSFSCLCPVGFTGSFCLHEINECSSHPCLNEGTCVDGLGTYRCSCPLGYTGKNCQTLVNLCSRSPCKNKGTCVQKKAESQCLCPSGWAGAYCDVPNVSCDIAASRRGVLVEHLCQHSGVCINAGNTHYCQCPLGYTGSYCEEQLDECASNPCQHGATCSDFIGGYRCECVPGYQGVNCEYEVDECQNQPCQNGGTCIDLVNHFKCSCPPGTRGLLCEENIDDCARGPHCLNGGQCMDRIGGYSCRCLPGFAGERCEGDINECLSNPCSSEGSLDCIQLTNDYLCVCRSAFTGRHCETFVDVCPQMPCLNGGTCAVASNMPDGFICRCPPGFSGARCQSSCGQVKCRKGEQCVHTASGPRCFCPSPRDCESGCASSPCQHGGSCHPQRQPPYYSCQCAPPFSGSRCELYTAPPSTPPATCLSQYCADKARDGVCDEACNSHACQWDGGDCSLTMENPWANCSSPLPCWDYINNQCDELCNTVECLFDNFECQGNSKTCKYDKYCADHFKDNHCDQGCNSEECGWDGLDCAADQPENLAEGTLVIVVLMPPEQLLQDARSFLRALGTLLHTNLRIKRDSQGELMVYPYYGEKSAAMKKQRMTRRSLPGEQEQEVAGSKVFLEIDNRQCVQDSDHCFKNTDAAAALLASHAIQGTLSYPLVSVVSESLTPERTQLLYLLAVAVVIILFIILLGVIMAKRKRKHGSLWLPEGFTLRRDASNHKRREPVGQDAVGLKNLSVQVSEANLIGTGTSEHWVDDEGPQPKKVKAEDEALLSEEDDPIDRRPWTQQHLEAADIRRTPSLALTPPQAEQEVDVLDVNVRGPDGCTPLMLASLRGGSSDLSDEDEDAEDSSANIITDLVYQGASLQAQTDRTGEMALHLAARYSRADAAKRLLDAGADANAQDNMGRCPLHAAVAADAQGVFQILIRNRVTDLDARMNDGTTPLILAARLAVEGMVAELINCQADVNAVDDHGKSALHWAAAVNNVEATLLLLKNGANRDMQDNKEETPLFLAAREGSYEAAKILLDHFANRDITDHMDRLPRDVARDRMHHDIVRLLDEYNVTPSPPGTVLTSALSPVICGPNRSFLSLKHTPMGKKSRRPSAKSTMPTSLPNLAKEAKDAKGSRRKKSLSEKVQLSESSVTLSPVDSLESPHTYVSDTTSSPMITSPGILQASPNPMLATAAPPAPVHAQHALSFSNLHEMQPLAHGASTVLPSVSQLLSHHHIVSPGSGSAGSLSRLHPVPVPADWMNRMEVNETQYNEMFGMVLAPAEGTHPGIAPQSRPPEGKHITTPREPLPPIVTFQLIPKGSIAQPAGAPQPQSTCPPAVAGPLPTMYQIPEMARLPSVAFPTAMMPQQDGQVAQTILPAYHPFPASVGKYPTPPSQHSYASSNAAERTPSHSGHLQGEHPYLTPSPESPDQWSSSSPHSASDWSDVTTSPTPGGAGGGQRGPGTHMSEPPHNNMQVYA

As to `COc1ccc(O[C@H]2C=C[C@@H](c3ccccc3)O[C@@H]2CON=C(C)CCN2CCc3nc(-c4ccccc4)c(-c4ccccc4)cc3C2)cc1`, the composite z-score in [1] is -0.311; in [2], 0.183; in test [3], -0.0909; in test [4], -0.631; in [5] it was -0.167; in [6] it was 0.617. The composite z-score in test [7] is -0.0088; in test [9], 0.371; in test [10], 0.136; in test [11] it was 0.307; in [15], 0.607; in [17], -0.148. In addition, the composite z-score is 0.111 in test [18], -0.183 in test [19] and -0.133 in test [20]. Besides, the z-score was 0.282 (inactive) in test [8]; 0.549 (inactive) in test [12]; -0.513 (inactive) in [13]; -2.92 (inactive) in [14]; 0.669 (inactive) in [16].
With `CCOC(=O)NN=C1C[C@@H](O)[C@@H](O)[C@@H]2[C@@H]3C(=O)N(Cc4ccc5c(c4)OCO5)C(=O)[C@@H]3CC[C@H]12`, the composite z-score was -0.428 in test [1]; 0.0687 in [2]; -0.113 in test [3]; -0.388 in [4]; -0.434 in test [5]; 0.279 in test [6]. Further, the composite z-score was 0.678 in test [7]; 0.625 in test [9]; -0.0645 in [10]; 0.667 in test [11]; 2.31 in test [15]; -0.289 in test [17]. Further, the results for the composite z-score in test [18], in test [19] and in test [20] were 0.303, -0.578 and -0.0978, respectively. For the same molecule, the z-score is 0.855 (inactive) in test [8]; -0.126 (inactive) in test [12]; 0.119 (inactive) in test [13]; -0.6 (inactive) in [14]; 0.203 (inactive) in test [16].
On to `CCc1cc2c(nc1CC)CCN(CCC(C)=NO[C@H](C)c1cn([C@H](CO)Cc3ccccc3)nn1)C2`, for which the composite z-score in test [1] is 0.111; in test [2] it was 0.985; in test [3], -0.0154; in test [4], 0.0116; in test [5] it was -0.0913; in [6], 0.107. The composite z-score in test [7] was 0.595; in [9], -0.129; in test [10], -0.249; in [11], 1.05; in [15], 0.461; in test [17], 0.0336. Further, the composite z-score in [18] was 0.336; in test [19], -0.171; in [20] it was -0.142. In addition, the z-score in test [8] is 0.834 (inactive); in [12], -0.563 (inactive); in [13] it was -0.484 (inactive); in test [14] it was -0.112 (inactive); in test [16], -0.0004 (inactive).
Turning to `COC(=O)[C@H](C)NC(=O)CCC1CC(OC(=O)NCc2ccc3c(c2)OCO3)CC2(CCCC(COC(=O)NCC(c3ccccc3)c3ccccc3)O2)O1` (stereo not given in full), the composite z-score in [1] is -0.686; in test [2], 0.7; in [3] it was -0.0541; in [4] it was 1.17; in [5], 0.994; in test [6], 0.682. Moreover, the composite z-score in [7] was 1.28; in [9], 0.132; in [10], 0.0201; in test [11], 1.55; in [15], 2.65; in [17], -0.118. For the same molecule, the composite z-score in test [18] worked out at 1.5; in [19] it was 1.06; in test [20] it was 0.0004. Besides, the z-score in [8] is 2.96 (inactive); in test [12], -0.256 (inactive); in test [13], -0.58 (inactive); in test [14], -0.122 (inactive); in [16], -0.502 (inactive).
For `CCOC(=O)[C@H](CC(C)C)NC(=O)CCC1CC(OC(=O)NCc2cccc3ccccc23)CC2(CCCC(COC(=O)NCCCN3CCCC3=O)O2)O1` (stereo not given in full), the composite z-score in test [1] was -0.494; in test [2], 0.129; in test [3], -0.131; in [4], 0.208; in test [5], 0.755; in [6], 0.466. Further, the composite z-score was 0.953 in test [7]; 0.253 in test [9]; -0.212 in [10]; 1.4 in test [11]; 1.68 in [15]; -0.0998 in test [17]. Moreover, the composite z-score is 0.822 in test [18], 1.12 in test [19] and -0.0238 in [20]. The z-score in test [8] was 1.74 (inactive); in [12], -0.139 (inactive); in test [13], 0.409 (inactive); in test [14], -0.224 (inactive); in test [16], -0.165 (inactive).

The values are drawn from PubChem BioAssay.
